PubChem BioAssay AID926 (National Center for Advancing Translational Sciences (NCATS), 2007)
In all, about 73,000 compounds went through this assay and about 350 (0.48%) were called active. Not shown: some 17% with an inconclusive outcome. Calls come from the whole dose curve; as a rule, active = well fitted activation curve with a large enough effect in the main read-out, with a control signal flat (not every such curve was filed as active); inconclusive = small, poorly fitted or top-dose-only effect, or a change in a side signal; inactive = no such curve, though single readings can be large or run the other way; reference of the percent scale not stated here. Only a selection was taken, and actives are over-represented in it overall.

Key:
[1] = qHTS Assay for Agonists of the Thyroid Stimulating Hormone Receptor; details: HEK293-CNG-TSHR cells, membrane potential dye, cAMP; measured here: parental cells max response
Description: (§1) NIH Chemical Genomics Center [NCGC]
(§2) NIH Molecular Libraries Screening Centers Network [MLSCN]
(§3) PI Name: Dr. Marvin Gershengorn, NIH
(§4) Thyroid Stimulating Hormone Receptor
(§5) TSH is an alpha/beta heterodimeric glycoprotein hormone secreted from the anterior pituitary gland which belongs to the glycoprotein hormone family. The actions of TSH are mediated by a seven-transmembrane receptor, which upon TSH binding couples preferentially to the G-alpha (s) protein (Gs), resulting in activation of adenylate cyclase and increase in cyclic adenosine 3', 5' monophosphate (cAMP). The TSH receptor (THSR) is mainly expressed in thyroid follicular cells and regulates their growth and function. Recombinant TSH is used to activate TSHR in patients with thyroid cancer receiving thyroid hormone suppression therapy and to screen for residual tumor after surgery, but it is expensive and must be administered intramuscularly. An orally active small molecule TSHR agonist would serve as an invaluable research tool for studying TSHR pharmacology and physiology, and would have multiple advantages in therapeutic settings. However, no selective small molecule agonist of the TSH receptor exists, and no small molecule screen for TSHR agonists has ever been reported.
(§6) This cell based assay utilized a cyclic nucleotide gated ion channel (CNG) as a biosensor for cAMP induction by potential TSHR agonists.
(§7) HEK 293 cells stably expressing the TSHR as well as a modified CNG were purchased from BD biosciences. Stimulation of cAMP production causes the CNG to open and subsequent membrane depolarization to occur. A fluorescent membrane potential dye (BD biosciences) was utilized to detect cAMP stimulation in TSHR cells.
(§8) The cells were maintained in DMEM medium (Invitrogen) containing 10 % FBS (Hyclone), 100 units/ml Penicillin, 100 ug/ml Streptomycin (Invitrogen), and 250 ug/ml Geneticin (Invitrogen) and 1 ug/ml Puromycin (Invitrogen) at 37C in 5% CO2. HEK 293 cells expressing CNG but without TSHR (parental cells) were used in concert to control for compounds signaling through endogenous receptors and targets of HEK 293 cells.
(§9) NCGC Assay Protocol Summary:
(§10) High Throughput Screening. Freshly passaged cells (TSHR or parental) were dispensed into 1536-well assay plates at 4 ul/well in DMEM containing phenol red (Invitrogen), 10% FCS (Hyclone), and 100 units/ml Penicillin, 100 ug/ml Streptomycin (Invitrogen) and incubated at 37 C with 5% CO2 for 20 to 36 hrs before the robotic screening. The screen was initiated by addition of 4 ul/well membrane potential dye containing 100 uM RO 20-1724 (Sigma Aldrich), followed by 60 min incubation at room temperature to allow for dye equilibration across the cell membrane. 23 nl/well compound or control was then added to the assay plates, which were incubated for additional 30 min before reading a Envision fluorescence plate reader (Perkin Elmer) in bottom-read mode for fluorescence intensity (emission at 590 nm).
(§11) Keywords: Thyroid-stimulating hormone TSH, TSHR, TSHR agonist, quantitative high throughput screening, qHTS, HTS, probe identification, CNG, cAMP, cyclic nucleotide gated ion channel PubChem

[2] = molecular target: Thyrotropin receptor (Homo sapiens) (UniProt P16473); experiment: as above; details: HEK293-CNG-TSHR cells (CNG channel as cAMP sensor), membrane potential dye, cAMP; series mostly up to 57.1 µM
Sequence of Thyrotropin receptor (Homo sapiens) (P16473 whole entry, looked up): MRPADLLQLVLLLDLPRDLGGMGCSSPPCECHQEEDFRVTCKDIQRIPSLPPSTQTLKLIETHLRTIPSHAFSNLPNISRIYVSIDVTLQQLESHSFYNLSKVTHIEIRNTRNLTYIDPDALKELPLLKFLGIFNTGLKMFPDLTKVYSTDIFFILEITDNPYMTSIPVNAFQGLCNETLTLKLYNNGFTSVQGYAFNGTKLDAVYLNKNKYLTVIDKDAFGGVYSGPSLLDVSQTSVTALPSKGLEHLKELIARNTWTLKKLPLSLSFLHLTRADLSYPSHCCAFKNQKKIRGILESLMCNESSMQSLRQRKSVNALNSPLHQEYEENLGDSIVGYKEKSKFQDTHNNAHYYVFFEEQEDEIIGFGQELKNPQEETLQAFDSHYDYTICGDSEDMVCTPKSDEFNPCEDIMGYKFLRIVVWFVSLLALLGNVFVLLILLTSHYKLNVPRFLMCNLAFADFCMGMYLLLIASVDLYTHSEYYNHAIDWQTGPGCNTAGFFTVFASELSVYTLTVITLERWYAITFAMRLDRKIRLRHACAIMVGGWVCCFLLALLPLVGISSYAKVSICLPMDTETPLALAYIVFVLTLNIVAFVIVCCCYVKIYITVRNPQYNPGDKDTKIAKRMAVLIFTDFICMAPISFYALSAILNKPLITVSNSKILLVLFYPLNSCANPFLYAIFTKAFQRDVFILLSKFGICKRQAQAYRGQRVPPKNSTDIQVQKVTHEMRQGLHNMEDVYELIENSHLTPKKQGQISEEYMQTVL
Description: as §1, §2, §3, §4, §5, §6, §7, §8, §9, §10, §11
Potency is the fitted concentration of half-maximal effect.

SMILES	activation [1] [%]	Potency [2]	activation [2]
Oc1ccc(Cl)cc1/C=N/c1nc2ccccc2[nH]1	6.32		0.206% [at 11.4 µM] (inactive)
C1CCC2OC2C1 (stereo not drawn)	21.9	inactive	
O=C(O)CS(=O)c1ccc2c3c(cccc13)C(=O)c1ccccc1-2 (stereo not drawn)	-9.79		-5.26% [at 11.4 µM] (inactive)
CCOC(=O)c1cnc(-n2nc(C)cc2C)nc1Nc1cccc(C(C)=O)c1	16.9	inactive	
O=C(COc1ccccc1)NCc1ccc2c(c1)OCO2	27.1	inactive	
CC1(C)S[C@@H]2[C@@H](NC(=O)[C@@H](N)c3ccccc3)C(=O)N2[C@H]1C(=O)O	-1.13	inactive	
CNC(=O)c1c(NC(=O)c2ccc(S(=O)(=O)N3CCOCC3)cc2)sc2c1CCC2	0.0362	inactive	
Cc1noc(C)c1-c1nc(Nc2ccccc2)c2ccccc2n1	-3.31	inactive	
C/C(CCN1CCCCc2nc(C)c(C)cc21)=N\O[C@@H](C)c1cn([C@@H]2COC[C@@H]2O)nn1	6.27		4.59% [at 11.4 µM] (inactive)
CCOC(=O)N/N=C1/C[C@@H](O)[C@@H](O)[C@@H]2[C@@H]3C(=O)N(CC)C(=O)[C@H]3CC[C@H]12	2.56		5.56% [at 11.4 µM] (inactive)
CCOc1ccccc1Oc1cn[nH]c1-c1ccc(OC)cc1O	7.48	inactive	
c1ccc2c(Nc3ccncc3)nc(-c3ccc4c(c3)OCO4)nc2c1	-4.18	inactive	
Cc1ccc2oc(=O)c3cnn(CC(=O)N4CCN(c5ccccn5)CC4)c3c2c1	4.94	inactive	
COc1cccc(-c2nnc(N(C)C(=O)c3ccno3)s2)c1	11		-1% [at 11.4 µM] (inactive)
O=C(CN(Cc1ccccc1)C(=O)c1ccc2c(c1)OCCO2)NCc1ccc2c(c1)OCO2	12.9	7.94 µM (active)	
CC(C)[C@@H](OCc1ccccc1)[C@H](C)/C=N\OC[C@@H](C)[C@H](OCc1ccccc1)C(C)C	2.03		1.85% [at 11.4 µM] (inactive)
CCn1c(COc2ccc(OC)cc2)nnc1SCC(=O)Nc1cc(OC)ccc1OC	24.1	inactive	
Cc1c(S(=O)(=O)O)ccc(N=Nc2c(O)c(C(=O)O)cc3ccccc23)c1Cl	-23.8		-9.34% [at 11.4 µM] (inactive)
N#Cc1cccc(CSc2nnc(CCCO)n2-c2ccccc2)c1	-1.39	inactive	
COc1ccc(-c2nc(-c3ccccc3)no2)c(OC)c1	7.25	inactive	
Cc1cc(N=CC2=C(O)CCCC2=O)no1	5.56	inactive	
O=C(OCC(COC(=O)c1ccccc1)(COC(=O)c1ccccc1)COC(=O)c1ccccc1)c1ccccc1	20	inactive	
COc1ccc(-c2n[nH]c(C)c2-c2ccc(OC)c(OC)c2)c(O)c1	11.3	5.01 µM (active)	
O=C(COC(=O)CCC(=O)c1cccs1)NCc1ccco1	10.5	inactive	
